# Shown are actives, neighbours in structure and some others; about 21% of the full set was active somewhere.
# TDP1 cell noCPT: qHTS for Inhibitors of human tyrosyl-DNA phosphodiesterase 1 (TDP1): qHTS in cells in absence of CPT; Potency, µM (series often up to 46.2 µM), without a hit: at the top dose activity change, negative = growth inhibition, hits mostly inhibitors; 15% of 420,000 active; DT40 Tdp1-/- hTDP1 cells, no CPT, ATP luminescence, 48 h; AID 686978, 2013; further: potency means the concentration at half of the fitted maximal effect; on the % scale 0 is the no-effect control and ±100 the full control effect; nearly all actives have a fitted effect of over 55% in size
#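 Chicken DT40 Tdp1-/- cells complemented with human TDP1, screened without camptothecin (DMSO vehicle only), 400 cells/well. Compounds pin-transferred, cells incubated at 37 °C for at least 48 hr. Growth read as ATP-dependent luminescence (CellTiter-Glo, 30 min at RT).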
# DRD3 antagonist: qHTS of D3 Dopamine Receptor Antagonist: qHTS. D(3) dopamine receptor (Homo sapiens), P35462. max response, negative = inhibition, %. AID 652054, 2013. 2.5% of 360,000 active. D3R cells, DiscoveRx beta-arrestin luminescence, antagonist mode; active compounds read low; in the data active means max response below about -50%; inconclusive means no clear call, values can overlap the other calls; further: on the % scale 0 is the no-effect control and ±100 the full control effect
# Target sequence (P35462 whole entry, looked up): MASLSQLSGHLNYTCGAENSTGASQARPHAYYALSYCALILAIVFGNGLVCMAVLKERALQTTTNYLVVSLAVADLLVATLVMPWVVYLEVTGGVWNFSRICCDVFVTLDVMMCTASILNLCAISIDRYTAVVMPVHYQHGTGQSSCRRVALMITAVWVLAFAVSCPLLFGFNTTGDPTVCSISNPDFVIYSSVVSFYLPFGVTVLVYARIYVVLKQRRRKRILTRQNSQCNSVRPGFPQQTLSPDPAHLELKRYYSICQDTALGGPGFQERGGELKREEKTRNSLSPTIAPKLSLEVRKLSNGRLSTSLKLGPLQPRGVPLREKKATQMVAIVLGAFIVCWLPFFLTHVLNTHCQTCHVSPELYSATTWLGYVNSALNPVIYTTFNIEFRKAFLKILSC
#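 Cells expressing the human receptor were seeded at 1500 cells/well, incubated overnight at 37 degrees C in 5% CO2, then exposed to library compounds with dopamine controls for 90 minutes at 37 degrees C before luminescent detection.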
# IL-1B inflam inh: qHTS for Inhibitors of Inflammasome Signaling: IL-1-beta AlphaLISA Primary Screen. 4.7% of 360,000 active. THP-1 LPS/ATP IL-1B secretion, AlphaLISA, 16 h; active compounds read low. activity change, % at 57.5 µM; in the data active means activity change below about -50%; inconclusive means mostly about -30% to -49%; further: on the % scale 0 is the no-effect control and ±100 the full control effect
#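 Secreted IL-1B measured by AlphaLISA bead assay after 16 h compound exposure of THP-1 cells; compounds (final up to 57.5 uM) added 1 h before LPS (250 ng/mL) and ATP (1.25 mM) stimulation; lower signal means less secretion.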
# D3 ag: qHTS of D3 Dopamine Receptor Agonist: qHTS; D(3) dopamine receptor (Homo sapiens), P35462; D3R DiscoveRx beta-arrestin cells, luminescence, 90 min; max activation, %; 0.58% of 410,000 active; AID 652048, 2013; in the data active means max activation above about 30%; further: 0% is about no effect
#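 Cells at 1500/well, incubated overnight, then treated with pinned compounds (dopamine as control) for 90 min at 37 degrees C. DiscoveRx reagent added for 30 - 60 minutes at room temperature; luminescence read.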
# ClpP mod: qHTS Assay for Activators of ClpP | 1.9% of 340,000 active | ATP-dependent Clp protease proteolytic subunit (Bacillus subtilis (strain 168)), P80244 | Potency, µM (top dose mostly 57.5 µM), without a hit: at the highest dose activity change, negative = active | purified B. subtilis ClpP, FRET peptide cleavage, 20 min; active means well fitted falling curve with a large enough effect; inconclusive means small, poorly fitted or top-dose-only effect; inactive means no such curve, though single readings can be large or run the other way; further: potency means the concentration at half of the fitted maximal effect; the source files actives as falling curves though it sought activators and does not explain the sign; nearly all actives have a fitted effect of over 65% in size
# Target sequence (P80244 whole entry, looked up): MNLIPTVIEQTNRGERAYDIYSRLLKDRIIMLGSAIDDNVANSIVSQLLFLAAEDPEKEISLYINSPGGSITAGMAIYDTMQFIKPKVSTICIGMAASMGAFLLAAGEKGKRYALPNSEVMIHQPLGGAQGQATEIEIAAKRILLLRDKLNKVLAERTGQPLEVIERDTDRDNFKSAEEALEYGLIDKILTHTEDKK
#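 FRET quenching reversal measured ClpP activation: 10 microg/mL B. subtilis ClpP at pH 8 with the FRET-FV decapeptide, read at 430 nm after 320 nm excitation. The 20-min minus 0-min signal was scaled between DMSO/no-enzyme wells and ADEP (5.8 microM final).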
# TDP1 cell CPT: qHTS for Inhibitors of human tyrosyl-DNA phosphodiesterase 1 (TDP1): qHTS in cells in presence of CPT; chicken DT40 Tdp1-/-;hTDP1 cells + 20 nM CPT, ATP luminescence, 48 h; Potency, µM (doses to about 46.2 µM), without a hit: at the highest dose activity change, negative = growth inhibition, hits mostly inhibitors; 12% of 420,000 active; further: potency means the concentration at half of the fitted maximal effect; on the % scale 0 is the no-effect control and ±100 the full control effect; nearly all actives have a fitted effect of over 55% in size
#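 Chicken DT40 Tdp1-/- cells stably complemented with human TDP1 were seeded at 400 cells/well in medium containing 20 nM camptothecin, exposed to pin-transferred compounds, and grown at 37 °C for at least 48 hr. Viability was read as ATP luminescence.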
# The depositor's hits bear a star; ? = inconclusive; . = not tested or not shown. Unless noted, the call rests on the fitted dose curve; in most records, active means well fitted inhibition curve with a large enough effect; inconclusive means small, poorly fitted or top-dose-only effect; inactive means flat fitted curve, though single readings scatter.
SMILES,TDP1 cell noCPT,DRD3 antagonist,IL-1B inflam inh,D3 ag,ClpP mod,TDP1 cell CPT
S=c1[nH]nc(COc2ccc(Cl)cc2)n1C1CCCCC1,?,-9.9,18.6,-10.4,-1.7%,?
COc1cc(CN2CCN(S(=O)(=O)c3ccc(F)cc3)CC2)cc(OC)c1OC,?,-24.4,10.6,3.2,1.3%,?
COC(=O)c1sc2ncccc2c1OCc1ccccc1Cl,?,23.2,27.1,-0.9,?,-20.7%
CC1(c2ccccc2)NC(=O)N(CC(=O)Nc2ccc(C(N)=O)cc2)C1=O (stereo not drawn),16.0%,-9.1,-1.1,6.9,.,16.6%
CC(C(=O)Nc1ccc(O)cc1)c1cccc(C(=O)c2ccccc2)c1 (stereo not drawn),20.6µM*,7.1,-50.6*,0.1,.,?
COC(=O)c1cc(-c2cccs2)nn1-c1ccccc1,-13.7%,3.6,8.9,13.7,.,4.3%
C[C@@H](CC#N)CN1CC[C@H](C(C)(C)C)CCC1=O,-4.2%,4.3,25.2,11.6,-5.6%,1.0%
NS(=O)(=O)OCCCc1ccccc1,-11.3%,?,20.2,-9.3,-2.1%,?
COc1ccc(C)c2sc(N(CCN(C)C)C(=O)/C=C/c3cccs3)nc12,?,-54.5*,-70.8*,-17.6,-0.5%,?
Cc1ccc(C(=O)NCc2ccccn2)cc1S(=O)(=O)N1CCCCC1,?,-4.7,-1.7,-5.4,1.0%,-24.4%
CCc1ccc(OCC(=O)N/N=C(\C)c2ccc(-n3ccnc3)cc2)cc1,16.4µM*,1.5,-20.5,-1.7,0.8%,?
COc1cccc(C(=O)OC(C)C(=O)Nc2ccc3c(c2)OCO3)c1 (stereo not drawn),8.2µM*,0.9,27.7,-3.2,-1.3%,13µM*
OCCCNC(=S)Nc1ccc(Br)cc1Cl,-8.5%,1.8,-13.8,-22.5,-0.3%,-14.0%
COc1ccc(C2/C=C\CN(S(=O)(=O)c3ccc(C)cc3)CC(=O)N2Cc2ccc(F)cc2)cc1 (stereo not drawn),18.4µM*,1.4,8.3,-8.9,0.7%,?
N#CC(=C1NC(=O)c2ccccc21)c1nc2ccccc2n1CCO,8.2µM*,?,-74.0*,-12.4,0.8%,?
COc1ccc(-n2c(SCc3ccccc3F)nc3c([nH]c4ccccc43)c2=O)cc1,?,.,.,-6.4,-6.6%,?
CCN(Cc1cnn(C)c1)C(=O)c1ccc2nc(Cc3cccc(Cl)c3)oc2c1,23.1µM*,-12.0,0.3,-8.9,.,23.1µM*
Cc1noc(C)c1CSCC(=O)Nc1nc2c(F)cc(F)cc2s1,23.1µM*,25.0,-2.0,7.6,-2.1%,?
CCC1=C(c2cc(OC)c(OC)c(OC)c2)C2(CCCC2)C(=O)O1,?,0.0,36.2,-16.7,-0.3%,?
COC(=O)[C@@H]1C[C@]2(OC(=O)c3ccccc3)C=CC(=O)C[C@@H]2N1C(=O)OCc1ccccc1,7.31µM*,?,-106.6*,-21.2,-0.6%,6.51µM*
CC(C)C[C@H]1CN([C@@H](Cc2ccc(O)cc2)CN2CCC[C@@H]2CN2C(=S)NC[C@@H]2Cc2ccccc2)C(=S)N1CCc1ccccc1,6.51µM*,-1.0,-27.1,-18.1,-2.7%,6.51µM*
CCOC(=O)N1CCN(C(=O)c2ccc3c(=O)n(CCC4=CCCCC4)c(=O)[nH]c3c2)CC1,18.4µM*,-8.0,?,-3.0,-5.5%,16.4µM*
COc1ccc(/C(C)=N/NC(=O)c2ccc(CSc3cccc4cccnc34)cc2)cc1OC,15.8µM*,37.6,-16.1,15.2,22.4µM*,?
O=C1NC2CCCCC2C(=O)N1OS(=O)(=O)c1ccccc1 (stereo not drawn),11.6µM*,-14.8,-78.3*,5.2,2.3%,2.59µM*
CC(CN1CCN(CC(C)C(=O)c2ccccc2)CC1)C(=O)c1ccccc1 (stereo not drawn),-18.0%,-59.5*,1.8,-13.0,1.1%,?
SMILES,TDP1 cell noCPT,DRD3 antagonist,IL-1B inflam inh,D3 ag,ClpP mod,TDP1 cell CPT
O=C(c1ccccc1Cl)N1N=C(c2ccc(Br)cc2)CC1c1nc2ccccc2[nH]1 (stereo not drawn),16.4µM*,?,-67.2*,-9.3,-5.8%,?
CCOC(=O)Cn1ccc(-c2ccccc2)c(C#N)c1=O,3.3%,3.4,-22.0,-2.0,-11.8%,-0.7%
COc1ccc(NC(=O)Cn2cc(S(=O)(=O)N3CCC(C)CC3)c3ccccc3c2=O)cc1Cl,-9.1%,.,.,5.9,-12.5%,?
CCCCC1(c2ccc(F)cc2)NC(=O)N(CC(=O)Nc2ccc(N3CCOCC3)cc2)C1=O (stereo not drawn),6.6%,-15.2,35.2,1.4,-3.2%,-29.2%
COc1ccc(-c2cc(C(=O)N3CCN(c4ncccn4)CC3)c3ccccc3n2)cc1,?,45.2,-16.1,0.9,4.2%,?
Cc1sc(NC(=O)CCS(=O)(=O)c2ccccc2)c(C#N)c1C,?,-11.7,-3.2,0.5,-4.0%,23.1µM*
COc1cccc(NS(=O)(=O)c2ccc3[nH]cc(C(=O)NCCc4ccccc4)c(=O)c3c2)c1,?,.,.,-2.2,-0.6%,?
O=C(CCCCn1c(=O)c2ccccc2n(Cc2cccc(F)c2)c1=O)NCc1ccc2c(c1)OCO2,23.1µM*,.,.,0.0,-14.9%,?
CCc1cc2c(=O)c(-c3nc4ccccc4n3C)coc2c(CN2CCC(C)CC2)c1O,6.51µM*,-7.8,54.8,5.0,.,?
CCCOc1cccc(C(=O)Nc2cccc(-c3nc4ncccc4o3)c2C)c1,.,.,.,5.3,-5.1%,.
O=C(c1ccc2c(c1)CCCC2)N1CCN(c2nc3c(F)cccc3s2)CC1,?,.,.,-9.1,0.2%,-26.1%
COc1ccc(-c2coc3c(C(=O)NCc4ccc(F)c(F)c4)cccc23)c(C)c1,14.6µM*,4.4,?,2.8,?,?
CCOc1ccc2[nH]c(=O)c(CN(CCc3ccccc3)C(=O)N3CCCC3)cc2c1,?,-14.3,-2.2,8.5,?,12.6µM*
COc1ccc(Cl)cc1NC(=O)c1cccc([N+](=O)[O-])c1O,8.2µM*,-10.9,-1.0,3.6,2.1%,11.6µM*
O=C(CSc1nc(C2CC2)nc2ccccc12)N1CCCCC1,?,7.6,-94.7*,13.5,.,?
